Screening data: PubChem, National Center for Advancing Translational Sciences (NCATS)
Sampled rows, rich in hits. Any-hit rate of the full collection: about 17%.
DT40 TDP1 no CPT = qHTS for Inhibitors of human tyrosyl-DNA phosphodiesterase 1 (TDP1): qHTS in cells in absence of CPT | DT40 Tdp1-/- hTDP1 cells, no CPT, ATP luminescence, 48 h | Potency, µM (doses to about 46.2 µM), for inactives: at the top dose activity change, negative = growth inhibition, actives largely listed as inhibitors | 420,000 compounds, 15% hits | AID 686978, 2013; further: on the % scale 0 is the no-effect control and ±100 the full control effect; nearly all actives have a fitted effect of over 55% in size
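No-CPT arm: Tdp1-/-;hTDP1 DT40 cells (400/well) plus compounds, incubated ≥48 hr at 37 °C. Readout CellTiter-Glo luminescence.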
HT1080-NT tox = qHTS for induction of synthetic lethality in tumor cells producing 2HG: qHTS for the HT-1080-NT fibrosarcoma cell line; HT-1080-NT fibrosarcoma viability, CellTiter-Glo ATP luminescence, 48 h; Potency, µM (top dose mostly 46.1 µM), for inactives: top-dose activity, negative = less viability, actives largely listed as cytotoxic; 360,000 compounds, 1.6% hits; AID 686970, 2013;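 further: NT is the 2HG producing partner of a matched IDH1 knockdown line; 0% = DMSO-treated cells and -100% = media-only wells without cells; nearly all actives have a fitted effect of over 55% in size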
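A 48-hour cytotoxicity screen used HT-1080-NT cells plated 2 hours before compound delivery. ATP-based CellTiter-Glo luminescence measured viability, normalized to DMSO and no-cell controls.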
TGFb inhibitor = qHTS for Inhibitors of TGF-b; HepG2 CAGA-GFP TGF-b/SMAD3 reporter, GFP fluorescence, 18 h; TGF-beta stimulated, 500 pg/mL final; Potency, µM (top dose mostly 46.1 µM), inactives show top-dose activity, negative = inhibition, actives largely listed as inhibitors; 410,000 compounds, 1.2% hits; AID 588855, 2011; further: on the % scale 0 is the no-effect control and ±100 the full control effect; nearly all actives have a fitted effect of over 65% in size
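GFP signal (ex488/em500-530) from TGF-beta-stimulated HEPG2 CAGA-GFP cells, 500 pg/mL final, 18 h at 37 degrees C in DMEM plus 1% FBS, normalized to unstimulated and DMSO-stimulated controls.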
TDP1 cell CPT = qHTS for Inhibitors of human tyrosyl-DNA phosphodiesterase 1 (TDP1): qHTS in cells in presence of CPT; chicken DT40 Tdp1-/-;hTDP1 cells + 20 nM CPT, ATP luminescence, 48 h; 420,000 compounds, 12% hits; Potency, µM (series often up to 46.2 µM), inactives show top-dose activity change, negative = growth inhibition, most hits filed as inhibitors; further: on the % scale 0 is the no-effect control and ±100 the full control effect; nearly all actives have a fitted effect of over 55% in size
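Chicken DT40 Tdp1-/- cells stably complemented with human TDP1 were seeded at 400 cells/well in medium containing 20 nM camptothecin, exposed to pin-transferred compounds, and grown at 37 °C for at least 48 hr. Viability was read as ATP luminescence.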
HepG2 viability = qHTS for Inhibitors of TGF-b: Cytotox Counterscreen; Potency, µM (titrated, usually from 46.1 µM), for the others: at the highest dose activity change, negative = cytotoxicity, most hits filed as cytotoxic; 410,000 compounds, 0.76% hits; HepG2 CAGA-GFP viability, ATP luminescence, 18 h
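HepG2 CAGA-GFP cells (1000/well, DMEM with 1% FBS) received compound, then TGF-beta at 500 pg/mL final, and were incubated 18 hours at 37 degrees C. Viability was read by CellTiter-Glo luminescence. Media-only wells were set as complete cell-killing and DMSO as no toxicity.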
HT1080 IDH1KD tx = qHTS for induction of synthetic lethality in tumor cells producing 2HG: qHTS for the HT-1080-IDH1KD cell line; Potency, µM (top dose mostly 46.1 µM), without a hit: at the top dose activity, negative = toxicity, usual class: cytotoxic; HT-1080 IDH1 knockdown viability, ATP luminescence, 48 h; 360,000 compounds, 2% hits;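 further: 0% = DMSO wells and -100% = cell-free medium wells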
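% activity derives from luminescence (CellTiter-Glo), normalised to DMSO and no-cell wells. HT-1080-IDH1KD cells, 750/well, had 48 h compound exposure at 37 °C.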
Active calls of the source: *; ? = inconclusive; . = no result given; ! = a repeat was not active; [ ] = remark or other dose. The call rests on the fitted dose curve; in most records, active means well fitted curve in the direction sought with a large enough effect; inconclusive means small, poorly fitted or top-dose-only effect, or another doubt; inactive means no such curve, though single readings can be large; an effect the other way counts as inactive or inconclusive. Potency means the concentration at half of the fitted maximal effect.

SMILES | DT40 TDP1 no CPT | HT1080-NT tox | TGFb inhibitor | TDP1 cell CPT | HepG2 viability | HT1080 IDH1KD tx
Cc1cc(Cl)c2oc(C(=O)N3CCN(c4cnccn4)CC3)c(C)c2c1 | ? | -10.1% | 4.6% | ? | -27.4% | -28.2%
CCOC(=O)C1CCCN(c2cc(C)nc3c(-c4ccccc4OC)c(C)nn23)C1 (configuration not stated) | ? | . | ? | 13µM* | -12.8% | .
COc1ccc(C(=O)CSc2cc(C)nc3nc(C)nn23)cc1OC | -29.9% | 15.8µM* | -26.7% | -21.9% | -33.1% | 11.2µM*
COc1ccc(CCNC(=O)CSc2nc(C)cc(C)n2)cc1OC | 10.9% | -4.0% | -0.8% | 7.5% | 11.4% | 3.6%
CSc1ccc(C2c3c(oc4cc(C)cc(C)c4c3=O)C(=O)N2Cc2ccco2)cc1 (configuration not stated) | -2.1% | . | 12.5% | -2.4% | 0.3% | .
COc1cc(/C=N/NC(N)=S)ccc1OCC(=O)Nc1ccc(C)cc1 | -26.6% | -12.1% | 18.7% | ? | -9.6% | -3.8%
CC1=NN(c2ccc(C)cc2C)C(=O)C1C(c1cccc(O)c1)C1C(=O)N(c2ccc(C)cc2C)N=C1C (configuration not stated) | -13.1% | 4.0% | 3.1% | 5.4% | -29.8% | -0.2%
O=c1cc(C=NNc2ccccc2)[nH]c(=O)[nH]1 | 2.0% | -8.5% | -2.2% | 6.8% | -11.7% | 3.7%
Cc1ccc2c(C(=O)N3CCN(c4ccccc4)CC3)cc(-c3cccnc3)nc2c1C | 13µM* | ? | -7.8% | ? | -3.7% | 23.1µM*
COc1ccc(-c2cc(C(=O)O)c3c(C)nn(-c4ccccn4)c3n2)cc1 | 0.1% | 8.6% | ? | -0.3% | 0.1% | 7.1%
Cc1ccc(-n2ncc3c(N4CCC(C(N)=O)CC4)ncnc32)c(C)c1 | 1.1% | -3.6% | 3.6% | ? | -10.4% | 0.1%
CCOc1ccc(CNC(=O)c2ccc(Sc3ccc(Cl)cc3)c(NC(C)=O)c2)cc1OC | 20.6µM* | -14.2% | 11.2µM*! | ? | -33.0% | -14.0%
O=C(Nc1ccc(S(=O)(=O)Nc2cnc3ccccc3n2)cc1)c1ccc(Cl)c([N+](=O)[O-])c1 | ? | -12.5% | ? | ? | -6.5% | -0.1%
CCN(CC)Cc1cc(O)c(CN(CC)CC)cc1O | 4.11µM* | 9.5% | -3.0% | 6.51µM* | -3.0% | -0.5%
COCCn1c(-c2ccccc2)csc1=Nc1cccnc1 | ? | -18.3% | ? | 16.4µM* | -24.6% | -10.2%
CC1(C(=O)NCc2ccccc2Br)CCN1Cc1ccc(-c2ccccn2)cc1 (configuration not stated) | 18.4µM* | ? | ? | 14.6µM* | -20.4% | ?
Clc1ccc(N2CCN(/N=C/c3ccncc3)CC2)cc1 | ? | -11.4% | -18.5% | 23.1µM* | 28.5% | -16.8%
CC(C)CC(=O)Nc1nnc(S(=O)(=O)N(C)Cc2ccco2)s1 | -26.9% | 1.8% | -9.7% | -5.2% | -15.9% | 0.4%
CCOC(=O)N1CCC(NC(=O)c2cc3cc4cc(OC)ccc4nc3o2)CC1 | 20.6µM* | -4.6% | -2.0% | ? | -15.1% | -27.1%
O=C(Nc1nc(-c2ccccn2)cs1)c1cccc(S(=O)(=O)N2CCOCC2)c1 | 2.91µM* | -23.4% | -24.6% | 4.11µM* | -36.7% | ?
Cc1cc(C)cc(NS(=O)(=O)c2ccc3[nH]cc(C(=O)N4CCc5ccccc54)c(=O)c3c2)c1 | ? | 23.1µM* | -13.3% | ? | 1.2% | 23.1µM*
O=C(Cc1ccc(N2CCNC2=O)cc1)N1CCCC(Nc2cccc(F)c2)C1 (configuration not stated) | 2.06µM* | ? | ? | 2.91µM* | -19.8% | 5.8µM*
Cc1cccc(OCc2cc(=O)n3c(-c4ccccc4)csc3n2)c1C | -41.2% | . | ? | -12.3% | -2.3% | .
CN(C)c1ccc(/C=C/c2c[n+](C)cc3ccccc23)cc1 | 0.282µM* | . | 12.6µM* | 0.355µM* | -25.1% | .
Cc1ccccc1C1(CCN2CCCCC2)CCOC(C)(C)C1 (configuration not stated) | -11.9% | 17.0% | -16.8% | -16.5% | -2.6% | 18.8%
SMILES | DT40 TDP1 no CPT | HT1080-NT tox | TGFb inhibitor | TDP1 cell CPT | HepG2 viability | HT1080 IDH1KD tx
Cc1cccc(-c2nnc(SCc3ccc(C#N)cc3)n2Cc2ccco2)c1 | 23.1µM* | -26.0% | -16.1% | ? | -19.5% | ?
Cc1ccc(NS(=O)(=O)c2ccc3c(c2)C(C(C)C)C(=O)N3)cc1C (configuration not stated) | 29.1µM* | . | ? | ? | -38.0% | .
Cc1sc2ncnc(N3CCC(C(=O)Nc4nc(-c5ccc(F)cc5)cs4)CC3)c2c1C | 16.4µM* | -1.8% | ? | ? | -24.9% | -22.3%
CCOC(=O)c1cnc(SC)nc1Nc1cccc2ccccc12 | ? | -6.1% | 5.6% | ? | -14.6% | 8.8%
C=CCN(c1ccccc1)S(=O)(=O)c1cccc(C(=O)Nc2nc3ccccc3[nH]2)c1 | 13µM* | -19.6% | ? | 20.6µM* | -30.4% | -21.5%
Cc1ccccc1-c1csc(C(C)(O)c2ccc(F)c(F)c2)n1 (configuration not stated) | ? | -21.0% | ? | ? | -24.4% | ?
COc1ccc(C2=NC(C)(C)N(CC(=O)Nc3cccc(C)c3)C2=O)cc1 | 3.66µM* | . | . | 4.61µM* | -0.9% | .
Cc1cc(C)cc(C(=O)Nc2c3c(nn2-c2ccccc2C)CS(=O)(=O)C3)c1 | -23.2% | . | 15.7% | -9.4% | -45.2% | .
CC(=O)Nc1ccc(NC(=O)c2ccc3sc([C@H]4C[C@H](O)[C@@H](CO)O4)nc3c2)cc1 | -1.7% | 28.3% | -5.0% | -10.5% | -4.2% | 21.7%
COc1ccc2c(c1OC)C(=O)N1c3ccccc3C(=O)N(Cc3ccco3)C21 (configuration not stated) | 20µM* | . | ? | 10µM* | -20.9% | .
O=C(CN1CCC(C(O)(c2ccccc2)c2ccccc2)CC1)Nc1ccccc1 | 16.4µM* | ? | -2.7% | 20.6µM* | -50.8% | ?
CC1=C(C(=O)Nc2ccc(F)cc2F)C2(CCN(C(C)C)CC2)OC1=O | -1.7% | . | 15.7% | -6.8% | 1.1% | .
CCOc1ccccc1OCCCC(=O)Nc1sccc1C(N)=O | 16.4µM* | -12.0% | ? | ? | 4.2% | 0.5%
